This is a sample that favours compounds with a hit; in the whole collection about 10% have one here.
JMJD2A Tudor: qHTS Assay for Inhibitors of JMJD2A-Tudor Domain; Lysine-specific demethylase 4A (Homo sapiens), O75164; AlphaScreen JMJD2A-Tudor / H3K4me3 peptide binding; Potency, µM (series often up to 114 µM), most hits filed as inhibitors; 390,000 compounds, 4.4% hits; also: nearly all actives have a fitted effect of over 50% in size
BAZ2B block: qHTS Assay for Inhibitors of BAZ2B | Bromodomain adjacent to zinc finger domain protein 2B (Homo sapiens), Q9UIF8 | AlphaScreen BAZ2B-H3K14Ac peptide displacement | Potency, µM (doses to about 114 µM), actives largely listed as inhibitors | 360,000 compounds, 4.4% hits; also: nearly all actives have a fitted effect of over 60% in size
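BAZ2B (50 nM) with biotin-H3(5-23)K14Ac peptide (50 nM) in PBS pH 7.4, 0.01% Tween-20, preformed 30 min, then compound 30 min at room temperature; top concentration 110uM. AlphaScreen streptavidin donor/nickel chelate acceptor beads (10 ug/mL final), 20 min dark, signal read.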
CtBP-E1A inh: qHTS Assay for Inhibitors of the CtBP/E1A Interaction. AID 651724, 2012. activity change, % (no concentration beside the values). AlphaScreen GST-E1A/His-CtBP binding, 1536-well; hits give low values. 340,000 compounds, 0.49% hits. CtBP / adenovirus E1A interaction (AlphaScreen); in the data active = activity change below about -65%; inconclusive = mostly about -30% to -63%
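Protein mix (5X: 125 nM each GST-E1A, His-CtBP) was incubated with pinned compound 2 h at 37 deg C in dark, in 50 mM Tris pH 8.0 buffer with 300 mM NaCl. Glutathione donor and nickel acceptor beads followed; AlphaScreen signal read after 1 h.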
HP1b chromo inh: HTS for Inhibitors of HP1-beta Chromodomain Interactions with Methylated Histone Tails | Chromobox protein homolog 1 (Homo sapiens), P83916 | AlphaScreen HP1-beta / biotin-H3K9me3 peptide binding | Potency, µM (highest dose often 114 µM), hits mostly inhibitors | 390,000 compounds, 0.56% hits; also: nearly all actives have a fitted effect of over 70% in size
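HP1-beta protein (50 nM final) preincubated 30 min at room temperature with biotinylated H3(1-18)K9me3 peptide (50 nM) in PBS pH 7.4, 0.01% Tween-20, then compound added for 30 min. AlphaScreen streptavidin donor/nickel chelate acceptor beads (10 ug/mL final), 30 min dark, luminescence read.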
G9a block: qHTS Assay for Inhibitors of Histone Lysine Methyltransferase G9a; Histone-lysine N-methyltransferase EHMT2 (Homo sapiens), Q96KQ7; G9a H3K9 monomethylation, AlphaScreen, 2 h; Potency, µM (highest dose often 102 µM), usual class: inhibitors; 350,000 compounds, 8.8% hits; also: nearly all actives have a fitted effect of over 75% in size
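Quantitative HTS format: methyltransferase activity on a biotin-tagged H3K9 peptide is measured by AlphaScreen, using a rabbit anti-monomethyl-H3K9 antibody with streptavidin donor and anti-IgG acceptor beads. Final levels are 20 nM enzyme, 500 nM peptide, 20 uM SAM; 2 h RT.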
Six1-Eya2 inh: qHTS Assay for Inhibitors of the Six1/Eya2 Interaction. Homeobox protein SIX1 (Homo sapiens) + Protein phosphatase EYA2 (Homo sapiens), …. AlphaScreen GST-Six1/His-Eya2 binding, biochemical; hits give low values. activity change, % (test concentration not listed). 360,000 compounds, 0.56% hits; in the data active = activity change below about -65%; inconclusive = mostly about -30% to -63%
Target sequence (O00167 whole entry, looked up): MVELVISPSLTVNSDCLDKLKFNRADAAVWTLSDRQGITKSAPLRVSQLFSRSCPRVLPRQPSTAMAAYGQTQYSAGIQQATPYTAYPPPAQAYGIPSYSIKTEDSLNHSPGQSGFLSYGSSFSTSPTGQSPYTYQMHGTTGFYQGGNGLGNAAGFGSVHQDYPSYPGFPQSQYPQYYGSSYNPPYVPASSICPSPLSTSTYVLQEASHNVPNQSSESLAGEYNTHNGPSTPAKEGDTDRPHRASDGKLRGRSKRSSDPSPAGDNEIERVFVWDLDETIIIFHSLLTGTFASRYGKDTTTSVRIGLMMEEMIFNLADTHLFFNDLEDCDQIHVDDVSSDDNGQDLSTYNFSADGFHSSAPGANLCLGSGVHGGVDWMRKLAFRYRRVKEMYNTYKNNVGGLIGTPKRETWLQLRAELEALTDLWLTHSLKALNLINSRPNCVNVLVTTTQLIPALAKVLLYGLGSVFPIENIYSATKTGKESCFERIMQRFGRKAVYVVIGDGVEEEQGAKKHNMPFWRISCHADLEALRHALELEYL
Target sequence (Q15475 whole entry, looked up): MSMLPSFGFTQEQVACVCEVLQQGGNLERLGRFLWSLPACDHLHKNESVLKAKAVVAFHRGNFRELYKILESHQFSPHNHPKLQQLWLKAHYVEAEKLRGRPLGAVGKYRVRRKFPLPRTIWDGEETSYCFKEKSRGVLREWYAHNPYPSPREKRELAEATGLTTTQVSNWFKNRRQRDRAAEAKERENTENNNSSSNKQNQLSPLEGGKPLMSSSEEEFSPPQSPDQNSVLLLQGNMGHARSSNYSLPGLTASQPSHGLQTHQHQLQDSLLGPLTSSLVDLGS
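AlphaScreen luminescence read after one hour at 37 °C in darkness. Pin-transferred compounds met GST-Six1 and His-Eya2 protein (5X stock 250 nM/500 nM) plus glutathione donor and Ni-chelate acceptor beads (5X, 50 ug/mL).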
Of the large screens only hits and unclear results are named; the others gave an inactive call. Unless noted, calls follow the shape of the dose curve; as a rule, active = well fitted inhibition curve with a large enough effect; inconclusive = small, poorly fitted or top-dose-only effect; inactive = no such curve, though single readings can be large or run the other way.

COc1ccc(NC(=O)Nc2sc(=S)n(C)c2C)cc1	G9a block 50µM
CCCCN(C(=O)Cc1ccc(S(=O)(=O)N2CCOCC2)s1)c1c(N)n(CCCC)c(=O)[nH]c1=O	G9a block 56µM
CCOc1cc(CNc2ccc(N(C)C)cc2)cc(Br)c1OCC(=O)NC(C)(C)C	JMJD2A Tudor 40µM, BAZ2B block 14µM, CtBP-E1A inh inconclusive, HP1b chromo inh 14µM, G9a block 5µM
CC1(C)Cc2c(C#N)c(NCCO)nc(-c3ccco3)c2CO1	G9a block 40µM
Cc1ccc(CNC(=O)Cc2ccc(-n3cccc3)cc2)cc1	none
O=C(CSc1nnc2scc(-c3ccccc3)n12)c1ccc2c(c1)OCCO2	G9a block 89µM
Cc1cccc(-n2c(C)nc3sccc3c2=O)c1	none
O=c1c2cccnc2n(Cc2ccc(Cl)cc2)c(=O)n1Cc1ccc(F)cc1	none (no result: CtBP-E1A inh, Six1-Eya2 inh)
COc1ccc(NC(=O)N/C=C/c2ccc(Cl)cc2)cc1	G9a block 20µM
CNC(=O)COC(=O)/C=C/c1ccco1	G9a block inconclusive (no result: CtBP-E1A inh)
Cn1c2c(c(=O)n(C)c1=O)[C@@]1(C(=O)Nc3ccccc31)C(C#N)=C(N)O2	G9a block 45µM
CC(=O)N1CCN(c2ccc(NC(=O)c3ccc(Cl)cc3)cc2)CC1	none
Cn1c(N=Nc2ccc(N3CCOCC3)cc2)[n+](C)c2ccccc21	JMJD2A Tudor inconclusive, BAZ2B block 13µM, HP1b chromo inh inconclusive, G9a block 18µM, Six1-Eya2 inh inconclusive
O=C(O)c1ccc(N2C(=O)/C(=C/C=C/c3ccccc3)SC2=S)cc1	JMJD2A Tudor inconclusive, BAZ2B block inconclusive, G9a block 45µM
CCCOc1ccc(C(=O)CCC(=O)OCC(=O)Nc2ccc(OCC)cc2)cc1	none (no result: JMJD2A Tudor, CtBP-E1A inh, HP1b chromo inh, Six1-Eya2 inh)
CCOC(=O)C1CCCN(C(=O)Cc2c(C(=O)O)[nH]c3ccccc23)C1 (configuration not stated)	none
CSc1ccc(CCNC(=O)c2cc(C)nc3c2c(C)nn3-c2ccccc2)cc1	none (no result: CtBP-E1A inh, Six1-Eya2 inh)
Cc1ccc(C(=O)Oc2ccc(C(=O)COC(=O)C3CC(=O)N(Cc4ccco4)C3)cc2)cc1 (configuration not stated)	JMJD2A Tudor inconclusive, BAZ2B block 50µM, CtBP-E1A inh inconclusive, G9a block inconclusive, Six1-Eya2 inh -85
CC(NC(=O)COc1cccc(Br)c1)C(=O)O (configuration not stated)	G9a block 50µM
Cc1nn(-c2ccccc2)c(N)c1-c1ccccc1	none
Nc1nnc(SCC(=O)OCC(=O)c2ccccc2Br)s1	G9a block 40µM
CC1CCc2c(sc3nc(-c4cc5cc(Br)ccc5oc4=O)[nH]c(=O)c23)C1 (configuration not stated)	none (no result: CtBP-E1A inh, Six1-Eya2 inh)
CCN1CCN(c2ccc(NC(=O)CCc3c(C)nc4c(-c5ccccc5)c(C)nn4c3C)cc2)CC1	JMJD2A Tudor inconclusive, G9a block 79µM
COC(=O)COc1ccc(/C=N/NC(=O)c2ccc(N(Cc3ccccc3)S(C)(=O)=O)cc2)cc1	CtBP-E1A inh -79, Six1-Eya2 inh -75
CC1(C)CC(=O)C(C(c2ccc(Br)cc2)C2C(=O)CC(C)(C)CC2=O)C(=O)C1	G9a block 45µM
CCOc1cccc(N2C(=O)CC(N(CCc3ccc(OC)c(OC)c3)C(=O)CC)C2=O)c1 (configuration not stated)	none
CCC1(c2ccc(F)cc2)NC(=O)N(CC(=O)Nc2ccccc2C)C1=O (configuration not stated)	JMJD2A Tudor 71µM
Cc1ccc(C)c(NC(=O)Cn2cc(C(=O)c3cccs3)c3ccccc32)c1	none (no result: CtBP-E1A inh, Six1-Eya2 inh)
CC(C)(C)OC(=O)N/N=C\c1ccc(OC(=O)c2ccco2)cc1	JMJD2A Tudor 31.6µM
CCCCC(=O)OC1=C(C(C)=O)N(Cc2ccccc2)S(=O)(=O)c2ccccc21	JMJD2A Tudor 79µM, BAZ2B block inconclusive, G9a block inconclusive (no result: CtBP-E1A inh, Six1-Eya2 inh)
CC(O)(c1ccccc1)c1nc(-c2csc3ccccc23)cs1 (configuration not stated)	none (no result: JMJD2A Tudor, BAZ2B block, HP1b chromo inh, G9a block)
COc1ccc(C(c2nnnn2CCc2ccccc2)N2CCN(C3CCCC3)CC2)cc1 (configuration not stated)	G9a block 79µM
Cc1ccc2oc(=O)c(/C=C(\O)c3cccs3)nc2c1	G9a block inconclusive
Cc1occc1-c1n[nH]c(=S)n1CC(C)C	JMJD2A Tudor 5µM, G9a block 4.5µM
COc1ccc(-c2cccc(NC(=O)c3ccco3)c2)nn1	G9a block 50µM
Cc1ccc(Cn2c(CCNC(=O)c3cccc(C)c3)nc3ccccc32)cc1	none (no result: CtBP-E1A inh, Six1-Eya2 inh)
CCc1cc2c(=O)n(CCCOC)c(SCC(=O)Nc3oc(C)c4c(C)n[nH]c(=O)c34)nc2s1	G9a block 56.2µM
CC(C)Cc1cc(C(=O)N(C)C2CCCN(Cc3ccccc3F)C2)n(C)n1 (configuration not stated)	G9a block 89µM
S=c1[nH]nc(Cc2ccccc2)n1Cc1ccco1	JMJD2A Tudor 4µM, G9a block inconclusive
O=C(O)c1cccc(N2C(=O)c3cccnc3C2=O)c1	none
COc1ccc(CNC(=O)c2cc3c(=O)n(Cc4cccnc4)ccc3nc2C)cc1	none (no result: CtBP-E1A inh, Six1-Eya2 inh)
Cc1c2cnn(CC(=O)Nc3c(F)c(F)cc(F)c3F)c(=O)c2c(C)n1Cc1ccccc1F	JMJD2A Tudor inconclusive, BAZ2B block 56µM, G9a block inconclusive
Cc1cc(C)cc(C(=O)NCC(=O)OCC(=O)N(C)c2ccccc2)c1	JMJD2A Tudor 50µM (no result: BAZ2B block)
CC1(C)CC(=O)C(Sc2ccccc2C(=O)O)=C(O)C1	JMJD2A Tudor 25µM, G9a block inconclusive
COc1ccc(N2CCN(C(=O)NC34CC5CC(CC(C5)C3)C4)CC2)cc1	JMJD2A Tudor inconclusive, BAZ2B block inconclusive, G9a block inconclusive
CCn1nc(C)cc1C(=O)N(C)C1CCCN(Cc2ccccc2F)C1 (configuration not stated)	none
N#Cc1c(NC2CCCCC2)nc(-c2ccco2)c2c1CCCC2	none
O=C(Nc1nc(-c2ccc(F)cc2)cs1)C1CCN(C(=O)c2ccc(F)cc2)CC1	G9a block 35.5µM
CCOc1ccc(N2C(=O)CC(NC3CCCCNC3=O)C2=O)cc1 (configuration not stated)	G9a block 7.9µM
CN(C)CCCN(C(=O)COc1ccccc1)c1nc2c(F)cccc2s1	none

High-throughput results from PubChem BioAssay.
